Results: PubChem BioAssay (EPA / NIEHS)
The source made the active and inactive calls. The calls were made as follows: active = hit-call score of the fitted dose curve at least 0.9, where 1 is the maximum; inactive = score below 0.9.

experiment: ATG_PXRE_CIS: Attagene CIS-FACTORIAL HepG2 Assay for human Pregnane X Receptor Element (PXRE) (AID 2282957); details: HepG2 Attagene CIS-FACTORIAL PXRE reporter, mRNA; actives raise or lower the signal
Method in brief: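 Read-out: fluorescence of reporter-specific RT-PCR products resolved by capillary electrophoresis, fitted bidirectionally relative to DMSO. Human HepG2 liver cells carried transfected cis-promoter reporter units and were exposed to chemicals for 24 h.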

| SMILES | AC50 | outcome |
| --- | --- | --- |
| COC(=O)NS(=O)(=O)c1ccc(N)cc1 | 19.9 µM (active) | – |
| CC(C)(C)C(=O)C(Oc1ccc(Cl)cc1)n1cncn1 (stereo unspecified) | 5.02 µM (active) | – |
| Cc1c(COC(=O)[C@@H]2[C@H](/C=C(\Cl)C(F)(F)F)C2(C)C)cccc1-c1ccccc1 | 2.31 µM (active) | – |
| CCOC(=O)C(C)OC(=O)c1cc(Oc2ccc(C(F)(F)F)cc2Cl)ccc1[N+](=O)[O-] (stereo unspecified) | 7.84 µM (active) | – |
| CCN(CC)c1nc(C)cc(OP(=S)(OC)OC)n1 | 3.38 µM (active) | – |
| COCC(=O)N(c1c(C)cccc1C)C(C)C(=O)OC (stereo unspecified) | 9.28 µM (active) | – |
| CCCCC(C#N)(Cn1cncn1)c1ccc(Cl)cc1 (stereo unspecified) | 13.8 µM (active) | – |
| Nc1cnn(-c2ccccc2)c(=O)c1Cl | 81.5 µM (active) | – |
| CC(C)C1(C)N=C(c2ncccc2C(=O)O)NC1=O (stereo unspecified) | – | inactive |
| N#Cc1c(Cl)cccc1Cl | 21.6 µM (active) | – |
| CCNC(=O)NC(=O)C(C#N)=NOC | – | inactive |
| Cc1cc(C)nc(Nc2ccccc2)n1 | – | inactive |
| CC(C)=CC1C(C(=O)OCc2coc(Cc3ccccc3)c2)C1(C)C (stereo unspecified) | 5.63 µM (active) | – |
| COCc1cnc(C2=NC(C)(C(C)C)C(=O)N2)c(C(=O)O)c1 (stereo unspecified) | – | inactive |
| CCOc1nc(F)cc2nc(S(=O)(=O)Nc3c(Cl)cccc3Cl)nn12 | 10.1 µM (active) | – |
| CCN(CC)C(=O)C(C)Oc1cccc2ccccc12 (stereo unspecified) | 0.163 µM (active) | – |
| CS(=O)(=O)c1cc(C(F)(F)F)ccc1C(=O)c1cnoc1C1CC1 | 40.2 µM (active) | – |
| CNC(=O)N(C)c1nnc(C(C)(C)C)s1 | 50 µM (active) | – |

| SMILES | AC50 | outcome |
| --- | --- | --- |
| COC(=O)NC(=S)Nc1ccccc1NC(=S)NC(=O)OC | 7.61 µM (active) | – |
| CCOP(=O)(OCC)Oc1nc(Cl)c(Cl)cc1Cl | 45.7 µM (active) | – |
| CC(C)N1C(=O)N(c2ccccc2)CSC1=NC(C)(C)C | 0.666 µM (active) | – |
| COP(=S)(OC)SCn1nnc2ccccc2c1=O | 5.87 µM (active) | – |
| O=C(Nc1ccccc1-c1ccc(Cl)cc1)c1cccnc1Cl | 4.77 µM (active) | – |
| O=P(O)(O)CCCl | – | inactive |
| C=CCOC(=O)C(C)(C)OC(=O)c1cc(-n2c(=O)cc(C(F)(F)F)n(C)c2=O)ccc1Cl | 1.49 µM (active) | – |
| O=c1n(Cl)c(=O)n(Cl)c(=O)n1Cl | 50 µM (active) | – |
| Clc1nc(Cl)nc(Nc2ccccc2Cl)n1 | 39.7 µM (active) | – |
| CC1(C)CON(Cc2ccccc2Cl)C1=O | 14.8 µM (active) | – |
| COC(=O)c1c(C(F)F)nc(C(F)(F)F)c(C2=NCCS2)c1CC(C)C | 0.123 µM (active) | – |
| CO/N=C(/C1=NOCCO1)c1ccccc1Oc1ncnc(Oc2ccccc2Cl)c1F | 0.483 µM (active) | – |
| CCOc1cc(C(C)(C)C)ccc1C1COC(c2c(F)cccc2F)=N1 (stereo unspecified) | 0.593 µM (active) | – |
| CCSC(=O)N1CCCCCC1 | 15.9 µM (active) | – |
| COc1cc(OC)nc(NC(=O)NS(=O)(=O)c2ncccc2OCC(F)(F)F)n1 | 63 µM (active) | – |
| CSC(=O)c1c(C(F)F)nc(C(F)(F)F)c(C(=O)SC)c1CC(C)C | 0.451 µM (active) | – |
| CC(C)Oc1cccc(NC(=O)c2ccccc2C(F)(F)F)c1 | 4.22 µM (active) | – |
| CN=C=S | – | inactive |
